67 molecules from PubChem BioAssay AID1671190 (National Center for Advancing Translational Sciences (NCATS), 2021) can be followed below.

Values joined by “and” are separate entries in the source; they are usually repeats but may differ in a detail not shown here. Identical values can stand only once. The campaign covered roughly 580,000 compounds. About 6,100 (1.1%) were called active. Another 15% or so got no clear call; they are omitted. This excerpt belongs to a sample that is enriched for actives. Values without a mark were called inactive. The call rests on the fitted dose curve; in most records, active means well fitted inhibition curve with a large enough effect; inconclusive means small, poorly fitted or top-dose-only effect, or another doubt; inactive means no such curve, though single readings can be large or run the other way.
On the % scale 0 is the no-effect control and ±100 the full control effect; potency means the concentration at half of the fitted maximal effect.

Polyunsaturated fatty acid lipoxygenase ALOX12 (Homo sapiens), sequence (P18054 whole entry, looked up): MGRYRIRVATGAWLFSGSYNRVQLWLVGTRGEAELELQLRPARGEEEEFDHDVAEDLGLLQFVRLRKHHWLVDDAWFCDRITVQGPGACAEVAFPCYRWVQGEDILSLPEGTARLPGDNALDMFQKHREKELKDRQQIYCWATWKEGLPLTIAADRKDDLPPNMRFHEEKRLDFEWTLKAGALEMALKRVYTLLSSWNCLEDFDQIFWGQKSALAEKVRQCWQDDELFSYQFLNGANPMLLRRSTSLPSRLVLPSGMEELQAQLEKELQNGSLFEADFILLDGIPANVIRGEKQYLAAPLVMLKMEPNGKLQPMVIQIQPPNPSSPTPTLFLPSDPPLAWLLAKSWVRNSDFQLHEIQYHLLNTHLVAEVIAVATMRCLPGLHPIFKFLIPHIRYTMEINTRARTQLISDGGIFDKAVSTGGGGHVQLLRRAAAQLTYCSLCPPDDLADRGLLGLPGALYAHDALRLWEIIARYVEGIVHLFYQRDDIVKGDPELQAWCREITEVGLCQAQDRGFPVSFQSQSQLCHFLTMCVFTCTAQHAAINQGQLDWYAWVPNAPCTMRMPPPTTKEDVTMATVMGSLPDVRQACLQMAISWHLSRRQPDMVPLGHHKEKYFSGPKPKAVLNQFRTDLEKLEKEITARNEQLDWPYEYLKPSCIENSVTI

This test concerns the target Polyunsaturated fatty acid lipoxygenase ALOX12 (Homo sapiens) (UniProt P18054). Nature of the test: Primary qHTS assay for inhibitors of human arachidonate 12S-lipoxygenase (ALOX12): Round 2. The settings on record: purified 12hLO, xylenol orange hydroperoxide absorbance; series mostly up to 108 µM; activity change, negative = inhibition: at the top concentration. In short, it runs like this:
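Purified human 12hLO at 150 nM in 25 mM Hepes, 0.01% Triton X-100, pH 7.0, preincubated 15 min at room temperature with compound. Reaction started with 40 uM arachidonic acid, 30 min at room temperature. Hydroperoxide measured by Fe-xylenol orange, 573/405 nm absorbance ratio.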
Turning to `O=C(O)COc1ccc(-c2nccc3c2C(=O)N(Cc2c[nH]c4ccccc24)CC(COc2ccc(F)c(F)c2)O3)cc1` (configuration not stated), the “activity change, negative = inhibition” value was 6.07%.

With `O=C(CSc1nncn1-c1ccccc1F)Nc1ccccc1C(=O)Nc1ccccc1`, the “activity change, negative = inhibition” value is 14%.

`Cc1ccc2cc(C)c(Nc3cccc(C)c3C)nc2c1`: the “activity change, negative = inhibition” value is 0.82%.

Turning to `NC(=O)c1cccc(NC(=O)c2cccc3cccnc23)c1`, the “activity change, negative = inhibition” value is -20.1%.

In the case of `COc1ccc(-c2ccccc2CN)cc1`, the “activity change, negative = inhibition” value is 23.2% [at 176 µM].

With `Cc1oc(-c2ccccc2)nc1C(=O)NCCCN1CCCC1=O`, the “activity change, negative = inhibition” value was -42%.

Consider `COc1ccc2cc(C(=O)N3CCN(S(=O)(=O)c4ccccc4C(F)(F)F)CC3)c(C)nc2c1`, for which the “activity change, negative = inhibition” value was 16.8%.

For `O=C(NC1CCN(CCCc2nc3ccccc3o2)CC1)C1CCCCC1`, the “activity change, negative = inhibition” value was -5.42%.

Turning to `Cc1nn2c(c1-c1ccccc1C(C)C)N(C(=O)c1cccc(C#N)c1)CCC2`, the “activity change, negative = inhibition” value is -3.15% [at 176 µM].

On to `CCOc1ccc(S(=O)(=O)N2CCC(C(=O)NCc3ccccn3)CC2)cc1Cl`, for which the “activity change, negative = inhibition” value is -25.1%.

On to `COc1cccc2cc(/C=C(/C#N)c3nc4ccccc4[nH]3)oc12`, for which the “activity change, negative = inhibition” value is -44.6%.

For `O=c1onc(-c2cccs2)n1Cc1ccccc1`, the “activity change, negative = inhibition” value is 0%.

With `CCOC(=O)c1cccc(NC(=O)C2=Cc3ccccc3OC=C2)c1`, the “activity change, negative = inhibition” value was -0.337%.

For the molecule `COCCN1CCCC(c2[nH]ccc2C(=O)NCCc2c[nH]c3ccccc23)C1` (configuration not stated), the “activity change, negative = inhibition” value is 8.73%.

Regarding `CN(CCCNC1CCC2(CCNCC2)CC1)c1ccccc1`, the Potency was 10 µM (active).

For `COc1ccc2c(C)c(CC(=O)Nc3nnc(C)s3)c(=O)oc2c1OC`, the “activity change, negative = inhibition” value was -5.78%.

Consider `Cc1cccc(N2CCN(c3ccc(C(=O)O)cc3NC(=O)c3ccccc3F)CC2C)c1` (configuration not stated), for which the Potency is 50.1 µM (active).

As to `COc1ccc(/C=C/C2=CC(C)(C)NC(=S)N2)c(OC)c1`, the Potency was 39.8 µM (active).

Regarding `COc1cccc(CC(=O)N2CCC3(CC2)N=C(c2ccc(Cl)cc2)NO3)c1`, the “activity change, negative = inhibition” value was -1.12%.

For `COc1ccccc1C(=O)N1CCCN(CCc2ccccc2)c2ccccc21`, the “activity change, negative = inhibition” value was -8.95%.

`CCCNC(=O)c1ccc(NC(=O)CCc2ccccc2)cc1`: the “activity change, negative = inhibition” value is -1.02%.

Consider `N#CC1(c2ccc(N)cc2)CCCC1`, for which the “activity change, negative = inhibition” value was 13.6%.

Turning to `O=C(O)c1cccc(-c2ccccn2)c1`, the activity change, negative = inhibition was 6.18% [at 12.5 µM] and -0.515% [at 12.5 µM].

Regarding `Cn1nc(C2CCN(C(=O)c3cccc(Cl)c3)CC2)[nH]c1=O`, the “activity change, negative = inhibition” value is 47.3% [at 176 µM].

As to `COc1ccc(Nc2nc3ccccc3nc2NS(=O)(=O)c2ccc(OC)cc2)cc1`, the “activity change, negative = inhibition” value was 30.7%.

For `CCOc1cc2[nH]c(=S)n(Cc3ccc(C(=O)N4CCN(C)CC4)cc3)c(=O)c2cc1OCC`, the “activity change, negative = inhibition” value was 2.11%.

For `COCCNC(=O)COc1ccc2c(C)cc(=O)oc2c1`, the “activity change, negative = inhibition” value was 2.59%.

For the molecule `CCOc1ccc(S(=O)(=O)NCc2ccc3c(c2)OCO3)cc1C`, the “activity change, negative = inhibition” value was 1.24%.

Consider `COc1cc(C2C(C(=O)c3ccco3)=C(O)C(=O)N2c2cc(C)on2)ccc1OCc1ccccc1` (configuration not stated), for which the “activity change, negative = inhibition” value is -24.9%.

Consider `O=C(NCC1CCCO1)c1cc(Cl)c2c(c1)OCCO2` (configuration not stated), for which the “activity change, negative = inhibition” value was 9.31%.

With `O=C(Nc1ccccc1NS(=O)(=O)c1cccs1)c1ccc([N+](=O)[O-])cc1`, the “activity change, negative = inhibition” value was -7.02%.

Regarding `O=C(Cc1cccc(F)c1)NC1CCC(c2ccccc2)CC1` (configuration not stated), the “activity change, negative = inhibition” value is 21.6%.

For `CCN(c1ccc(NC(=O)c2cnc3ccccc3n2)cc1)C(C)C`, the “activity change, negative = inhibition” value is -1.28%.

Consider `CC(C)Cn1cnc2c1c(=O)n(CC(=O)OCc1ccc(F)cc1)c(=O)n2Cc1ccccc1`, for which the “activity change, negative = inhibition” value was -0.353%.

Regarding `COc1ccc(C)cc1NC(=O)C(C)N1CCN(S(=O)(=O)Cc2ccccc2)CC1` (configuration not stated), the “activity change, negative = inhibition” value is 3.46%.

As to `CC(=O)SC(CC(=O)c1ccccc1)c1ccccc1` (configuration not stated), the “activity change, negative = inhibition” value was 6.08%.

With `Cc1nc2nc(NCc3cc(F)cc(F)c3)[nH]n2c(=O)c1C`, the “activity change, negative = inhibition” value was 3.05%.

As for `Cc1ccc(C(=O)N2CCC3(CC2)NC(=O)N(Cc2ccc(F)cc2)C3=O)cc1`, the “activity change, negative = inhibition” value was 14.3%.

As to `CCOC(=O)c1cn[nH]c1S(=O)(=O)N1CCCC(C)C1` (configuration not stated), the Potency is 11.2 µM (active).

As for `CCC(=O)Nc1ccc2nnc(-c3ccc(C(=O)Nc4ccc(OC)cc4)cc3)n2c1`, the “activity change, negative = inhibition” value is 1.26%.

In the case of `COc1cc(C2C(C(=O)c3ccc(C)o3)=C(O)C(=O)N2CCc2ccccc2)ccc1O` (configuration not stated), the Potency is 35.5 µM (active).

In the case of `Cc1[nH]c2ccccc2c1/C=N/c1sc2c(c1C#N)CCC(C)C2` (configuration not stated), the Potency is 22.4 µM (active).

Turning to `S=c1[nH]nc(-c2cc(-c3ccsc3)n[nH]2)n1-c1ccccc1`, the Potency was 15.8 µM (active).

With `O=C(COc1ccc2c(c1)CCC2)N(Cc1nc2ccccc2c(=O)[nH]1)CC1CCCO1` (configuration not stated), the “activity change, negative = inhibition” value is 11.7%.

As for `CCOC(=O)Cn1c2c(c(-c3ccccc3OC)cc1=O)CCCC2`, the “activity change, negative = inhibition” value was 17.6%.

For `CCOC(=O)/C=C/c1ccc(N)cc1`, the “activity change, negative = inhibition” value is 0.135%.

Consider `Cc1cc2oc(C(=O)Nc3ccc(S(=O)(=O)N4CCCC(C)C4)cc3)cc(=O)c2cc1C` (configuration not stated), for which the “activity change, negative = inhibition” value is -23%.

For `CNC(=O)c1ccc(-c2nc(CN3CCN(S(=O)(=O)c4ccc(C)c(C)c4)CC3)c(C)o2)cc1`, the “activity change, negative = inhibition” value is 20.4%.

Regarding `CC1(C)CC(=O)C2=C(C1)OC1=C(C(=O)CC(C)(C)C1)C2c1ccc(-c2ccc3c(c2)COC3=O)o1`, the “activity change, negative = inhibition” value was -18.4%.

Turning to `Oc1ccc(O)c([S+]2CCCC(C3CCCCC3)C2)c1` (configuration not stated), the Potency was 17.8 µM (active).

`COc1ccc(C(=O)COC(=O)c2ccc3c(c2)OCCO3)cc1`: the “activity change, negative = inhibition” value is -3.77%.

For the molecule `COc1ccc(N2C(=O)CC(Nc3ccc(F)cc3)C2=O)c([N+](=O)[O-])c1` (configuration not stated), the “activity change, negative = inhibition” value was 0.124%.

In the case of `Cc1cc(C)c(-c2csc(NC(=O)Cn3ncc4ccccc4c3=O)n2)c(C)c1`, the “activity change, negative = inhibition” value was -28.9%.

With `CC(C)OC(=O)c1ccc(NCc2cc(O)ccc2O)cc1Cl`, the Potency was 10 µM (active).

Consider `COc1ccc(-c2nnc(SC(=O)N3c4ccccc4Sc4ccccc43)o2)cc1`, for which the Potency is 8.91 µM (active).

Take `CSCC(NS(=O)(=O)c1ccc(C)cc1)C(=O)O` (configuration not stated): the “activity change, negative = inhibition” value is -24.3%.

As to `CCCCOc1cc(O)c2c(=O)cc(-c3ccccc3)oc2c1`, the “activity change, negative = inhibition” value is -23.1%.

For `COc1ccc(C)cc1NC(=O)NC(C(=O)N1CCc2ccccc21)C(C)C` (configuration not stated), the “activity change, negative = inhibition” value was -18.5%.

With `COc1ccc(C(=O)N/N=C2\CCS(=O)(=O)c3ccc(F)cc32)cc1OC`, the “activity change, negative = inhibition” value is 11.9%.

Turning to `COc1ccc(-c2c(C)c3ccc(O)c(CN4CCCC4)c3oc2=O)cc1OC`, the “activity change, negative = inhibition” value was -10.4%.

As to `COc1ccc(OC(=O)CCc2ccc3c(c2)OCCO3)cc1`, the “activity change, negative = inhibition” value is -53.4%.

On to `Cc1cccc(Oc2c(C(F)(F)F)oc3cc(OCC(=O)OCCC(C)C)ccc3c2=O)c1`, for which the “activity change, negative = inhibition” value was 11.5%.

As to `CCN(CC)CCCNC(=O)c1ccc2c(=O)n(Cc3ccc4c(c3)OCO4)c(=S)[nH]c2c1`, the Potency is 39.8 µM (active).

For the molecule `COc1cc(CNCCSc2nnnn2C)ccc1OCc1c(F)cccc1Cl`, the “activity change, negative = inhibition” value is 0%.

`COC(=O)C1=C(C)N(Cc2ccccc2C(F)(F)F)C(=NCc2ccc(OC)cc2)NC1c1cccc(C(F)(F)F)c1` (configuration not stated): the “activity change, negative = inhibition” value was -22.5%.

Regarding `C/C(=N\NC(=O)c1cc2c(s1)CCC(C)C2)c1cccnc1` (configuration not stated), the Potency was 5.01 µM (active).

As to `Cc1nn(-c2ccc(F)cc2)c(Oc2ccccc2F)c1CCC(=O)NCC1CCCO1` (configuration not stated), the “activity change, negative = inhibition” value is 48.6%.
